About 8,800 targets were measured; listed, in parts, are those with a hit and a random draw of the rest. About 0.5% of all pairs of compound and target were hits. A number with no mark means an inactive call.

What all share (experiment): log2 fold change, soluble protein after heating vs DMSO (PISA); higher = thermal stabilisation; K562 lysate, 10 uM; active = over 0.2 and 3.5 SD of the protein, either way, in both replicates (recomputed)
Compound in one experiment: CS(=O)(=O)CCNCc1ccc(-c2ccc3ncnc(Nc4ccc(OCc5cccc(F)c5)c(Cl)c4)c3c2)o1 [lapatinib]
In outline: (§1)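 A 30 min treatment with 10 μM compound was applied to crude K562 extract at 1 mg/mL protein in PBS pH 7.4 with 1 mM MgCl2. Heating for 3 min spanned 48°C-58°C, after which aliquots were pooled, adjusted to 0.5% NP-40 at 4°C and spun at 21,000xg for 90 min. TMTpro 16plex LC-MS/MS of the supernatant, with channel sums equalised, gave values recorded as log-two fold change in thermal stability against solvent controls, from duplicates.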

Compound in a further experiment: CS(=O)(=O)N1CCN(Cc2cc3nc(-c4cccc5[nH]ncc45)nc(N4CCOCC4)c3s2)CC1 [pictilisib]
In outline: as §1

Compound in a further experiment: C[C@@H](Oc1cc(-c2cnn(C3CCNCC3)c2)cnc1N)c1c(Cl)ccc(F)c1Cl [crizotinib]
In outline:
as §1

Compound in experiment [1]: C[C@H](C1=CC=C(C=C1)C(=O)NC2=C3C=CNC3=NC=C2)N
The essentials: as §1

Compound in the next experiment: C[C@H](Nc1ncnc2nc[nH]c12)c1cc2cccc(Cl)c2c(=O)n1-c1ccccc1 [duvelisib]
In outline: as §1

Compound in the next experiment: Cc1cc(Nc2cc(CN3CCOCC3)c3nc(C)c(Cc4ccc(Cl)cc4F)n3n2)n[nH]1 [gandotinib]
In outline:
as §1

Compound in another experiment: Cc1cc(Nc2cc(N3CCN(C)CC3)nc(Sc3ccc(NC(=O)C4CC4)cc3)n2)n[nH]1 [tozasertib]
The essentials: as §1

Compound in a further experiment: Cc1ccc(-n2nc(C(C)(C)C)cc2NC(=O)Nc2ccc(OCCN3CCOCC3)c3ccccc23)cc1 [doramapimod]
The essentials: as §1

Compound in the next experiment: Cc1ccc(NC(=O)c2ccc(CN3CC[C@H](N(C)C)C3)c(C(F)(F)F)c2)cc1Nc1nccc(-c2cncnc2)n1 [bafetinib]
In outline: as §1

Compound in experiment [2]: Cc1cccc(CC(=O)N2CCc3c2ccc(-c2cn(C)c4ncnc(N)c24)c3F)n1
In outline:
as §1

Chain of UniProt Q96GS6 (Q96GS6 whole entry, looked up): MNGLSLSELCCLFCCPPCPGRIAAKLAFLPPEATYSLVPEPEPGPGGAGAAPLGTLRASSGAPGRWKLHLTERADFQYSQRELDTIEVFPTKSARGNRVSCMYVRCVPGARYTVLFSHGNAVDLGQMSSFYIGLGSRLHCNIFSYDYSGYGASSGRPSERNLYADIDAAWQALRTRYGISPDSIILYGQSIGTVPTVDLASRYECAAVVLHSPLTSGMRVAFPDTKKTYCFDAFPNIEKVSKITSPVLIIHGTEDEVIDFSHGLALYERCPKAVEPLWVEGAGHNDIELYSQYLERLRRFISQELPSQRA
Chain of UniProt Q2VPB7 (Q2VPB7 whole entry, looked up): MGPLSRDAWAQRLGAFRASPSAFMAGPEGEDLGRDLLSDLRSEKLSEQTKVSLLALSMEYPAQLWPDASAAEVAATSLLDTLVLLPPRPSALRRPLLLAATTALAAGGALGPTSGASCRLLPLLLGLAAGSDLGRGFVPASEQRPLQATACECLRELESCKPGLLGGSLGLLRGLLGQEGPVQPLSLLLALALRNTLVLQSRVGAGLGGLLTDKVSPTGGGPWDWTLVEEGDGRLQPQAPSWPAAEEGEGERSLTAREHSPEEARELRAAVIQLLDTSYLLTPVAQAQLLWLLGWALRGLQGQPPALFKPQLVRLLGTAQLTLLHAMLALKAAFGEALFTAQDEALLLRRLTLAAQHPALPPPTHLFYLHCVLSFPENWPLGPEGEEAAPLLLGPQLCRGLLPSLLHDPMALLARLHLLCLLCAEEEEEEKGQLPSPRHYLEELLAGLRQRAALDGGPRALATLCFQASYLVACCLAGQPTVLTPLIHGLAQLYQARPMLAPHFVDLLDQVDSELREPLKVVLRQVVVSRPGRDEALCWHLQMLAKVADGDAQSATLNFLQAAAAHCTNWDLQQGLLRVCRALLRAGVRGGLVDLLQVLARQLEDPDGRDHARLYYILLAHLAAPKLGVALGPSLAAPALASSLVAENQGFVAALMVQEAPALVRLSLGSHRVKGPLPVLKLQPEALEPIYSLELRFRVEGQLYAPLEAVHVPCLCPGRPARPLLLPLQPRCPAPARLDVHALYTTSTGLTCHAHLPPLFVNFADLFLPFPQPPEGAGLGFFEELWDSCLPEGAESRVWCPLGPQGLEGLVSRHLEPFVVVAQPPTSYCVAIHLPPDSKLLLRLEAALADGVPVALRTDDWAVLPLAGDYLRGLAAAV
Chain of UniProt Q8N6T3 (Q8N6T3 whole entry, looked up): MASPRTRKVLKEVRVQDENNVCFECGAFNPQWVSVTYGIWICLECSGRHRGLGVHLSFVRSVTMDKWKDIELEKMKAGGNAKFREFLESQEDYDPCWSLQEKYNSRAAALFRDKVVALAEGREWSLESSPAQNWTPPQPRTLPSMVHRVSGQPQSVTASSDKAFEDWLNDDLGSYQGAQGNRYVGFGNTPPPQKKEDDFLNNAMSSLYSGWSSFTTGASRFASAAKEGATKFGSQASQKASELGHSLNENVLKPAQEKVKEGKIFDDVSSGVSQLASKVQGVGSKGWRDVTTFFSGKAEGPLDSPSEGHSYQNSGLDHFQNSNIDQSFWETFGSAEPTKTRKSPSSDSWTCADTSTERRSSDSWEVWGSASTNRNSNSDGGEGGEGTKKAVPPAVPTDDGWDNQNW
Chain of UniProt Q8NFV4 (Q8NFV4 whole entry, looked up): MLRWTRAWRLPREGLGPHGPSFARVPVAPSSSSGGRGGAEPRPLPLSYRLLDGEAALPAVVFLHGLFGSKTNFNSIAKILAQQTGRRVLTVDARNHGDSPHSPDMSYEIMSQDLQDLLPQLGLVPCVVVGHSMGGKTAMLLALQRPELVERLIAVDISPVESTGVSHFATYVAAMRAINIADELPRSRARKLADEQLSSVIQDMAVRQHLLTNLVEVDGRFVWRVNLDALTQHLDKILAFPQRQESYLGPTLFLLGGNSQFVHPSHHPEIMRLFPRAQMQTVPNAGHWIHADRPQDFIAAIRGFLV
Chain of UniProt Q96BM9 (Q96BM9 whole entry, looked up): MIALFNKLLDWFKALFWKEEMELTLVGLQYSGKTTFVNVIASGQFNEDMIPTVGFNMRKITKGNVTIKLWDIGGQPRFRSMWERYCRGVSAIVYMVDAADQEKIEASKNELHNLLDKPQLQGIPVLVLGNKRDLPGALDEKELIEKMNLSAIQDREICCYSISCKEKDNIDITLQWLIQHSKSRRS
Chain of UniProt P35573 (P35573 whole entry, looked up): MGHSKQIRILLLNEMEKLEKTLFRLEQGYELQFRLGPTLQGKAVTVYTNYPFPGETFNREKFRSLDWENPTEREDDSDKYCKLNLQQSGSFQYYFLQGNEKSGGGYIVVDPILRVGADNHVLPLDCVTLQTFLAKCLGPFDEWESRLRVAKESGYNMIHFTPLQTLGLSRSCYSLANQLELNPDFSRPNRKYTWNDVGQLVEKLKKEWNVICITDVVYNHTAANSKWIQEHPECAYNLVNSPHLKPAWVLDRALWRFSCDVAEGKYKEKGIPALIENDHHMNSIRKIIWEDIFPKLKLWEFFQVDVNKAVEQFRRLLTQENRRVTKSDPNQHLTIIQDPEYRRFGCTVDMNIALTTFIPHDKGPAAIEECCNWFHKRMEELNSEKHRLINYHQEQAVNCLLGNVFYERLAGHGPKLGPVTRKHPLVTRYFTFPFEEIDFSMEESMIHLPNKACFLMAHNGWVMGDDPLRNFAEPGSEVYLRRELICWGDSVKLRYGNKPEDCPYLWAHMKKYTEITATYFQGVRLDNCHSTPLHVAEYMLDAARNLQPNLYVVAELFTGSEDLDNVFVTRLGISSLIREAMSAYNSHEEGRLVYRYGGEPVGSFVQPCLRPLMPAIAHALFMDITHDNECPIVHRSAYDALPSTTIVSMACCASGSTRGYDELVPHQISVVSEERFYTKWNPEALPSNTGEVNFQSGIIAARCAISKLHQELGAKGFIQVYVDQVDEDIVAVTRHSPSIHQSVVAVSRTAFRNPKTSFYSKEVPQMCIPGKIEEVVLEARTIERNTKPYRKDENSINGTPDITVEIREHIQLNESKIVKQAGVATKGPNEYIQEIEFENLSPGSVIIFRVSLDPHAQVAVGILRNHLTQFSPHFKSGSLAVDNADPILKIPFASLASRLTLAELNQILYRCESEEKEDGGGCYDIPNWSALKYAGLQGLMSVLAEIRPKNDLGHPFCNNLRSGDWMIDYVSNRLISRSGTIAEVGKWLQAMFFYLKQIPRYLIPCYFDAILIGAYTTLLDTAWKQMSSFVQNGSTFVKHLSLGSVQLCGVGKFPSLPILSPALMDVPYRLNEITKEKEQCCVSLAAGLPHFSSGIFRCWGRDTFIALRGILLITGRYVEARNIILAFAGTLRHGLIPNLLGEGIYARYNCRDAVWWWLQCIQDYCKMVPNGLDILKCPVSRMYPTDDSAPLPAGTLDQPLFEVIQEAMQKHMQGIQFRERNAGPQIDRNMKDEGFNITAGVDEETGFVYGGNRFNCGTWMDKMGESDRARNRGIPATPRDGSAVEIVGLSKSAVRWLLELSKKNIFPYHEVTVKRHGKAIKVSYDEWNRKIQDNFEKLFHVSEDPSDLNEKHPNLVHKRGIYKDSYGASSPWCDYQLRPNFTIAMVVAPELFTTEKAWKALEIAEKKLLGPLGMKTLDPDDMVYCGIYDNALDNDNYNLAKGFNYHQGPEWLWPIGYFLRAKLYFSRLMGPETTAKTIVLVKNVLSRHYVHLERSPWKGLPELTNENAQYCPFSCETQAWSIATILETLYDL
Chain of UniProt Q6NXE6 (Q6NXE6 whole entry, looked up): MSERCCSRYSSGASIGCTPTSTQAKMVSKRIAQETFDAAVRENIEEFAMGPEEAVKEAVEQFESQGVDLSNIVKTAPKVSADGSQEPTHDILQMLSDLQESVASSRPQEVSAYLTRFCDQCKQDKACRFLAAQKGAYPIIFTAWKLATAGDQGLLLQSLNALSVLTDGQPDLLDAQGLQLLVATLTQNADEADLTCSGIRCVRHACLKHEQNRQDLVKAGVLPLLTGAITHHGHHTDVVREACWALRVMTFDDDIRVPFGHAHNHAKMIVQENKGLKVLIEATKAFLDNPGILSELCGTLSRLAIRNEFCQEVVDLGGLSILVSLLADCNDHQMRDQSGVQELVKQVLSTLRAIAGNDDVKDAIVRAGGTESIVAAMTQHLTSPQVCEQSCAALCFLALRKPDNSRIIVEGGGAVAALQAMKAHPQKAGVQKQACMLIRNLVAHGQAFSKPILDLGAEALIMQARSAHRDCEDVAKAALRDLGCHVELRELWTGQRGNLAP
Chain of UniProt P42330 (P42330 whole entry, looked up): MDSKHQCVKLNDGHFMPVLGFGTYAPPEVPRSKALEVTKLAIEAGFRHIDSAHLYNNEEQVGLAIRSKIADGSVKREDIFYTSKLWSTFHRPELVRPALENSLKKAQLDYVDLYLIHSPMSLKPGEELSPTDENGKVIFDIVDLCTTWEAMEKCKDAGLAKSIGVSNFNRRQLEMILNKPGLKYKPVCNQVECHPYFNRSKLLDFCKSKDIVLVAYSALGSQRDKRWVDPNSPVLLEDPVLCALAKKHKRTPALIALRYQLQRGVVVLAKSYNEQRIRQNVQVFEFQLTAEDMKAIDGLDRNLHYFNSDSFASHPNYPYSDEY
Chain of UniProt P31751 (P31751 whole entry, looked up): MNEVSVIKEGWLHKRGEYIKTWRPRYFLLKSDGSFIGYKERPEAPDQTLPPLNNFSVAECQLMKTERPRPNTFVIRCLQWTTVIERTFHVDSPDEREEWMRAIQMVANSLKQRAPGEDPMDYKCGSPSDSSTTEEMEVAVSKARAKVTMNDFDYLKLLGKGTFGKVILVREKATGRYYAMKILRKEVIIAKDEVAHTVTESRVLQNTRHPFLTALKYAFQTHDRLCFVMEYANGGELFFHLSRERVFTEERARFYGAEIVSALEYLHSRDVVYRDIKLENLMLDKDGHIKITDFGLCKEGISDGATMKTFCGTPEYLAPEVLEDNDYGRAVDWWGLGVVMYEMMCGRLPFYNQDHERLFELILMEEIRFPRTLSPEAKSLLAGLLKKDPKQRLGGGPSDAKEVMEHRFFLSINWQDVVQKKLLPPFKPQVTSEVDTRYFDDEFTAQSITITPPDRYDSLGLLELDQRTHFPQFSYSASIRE

As to AKR1C3 (UniProt P42330), the log2 fold change with lapatinib is -0.03; in the experiment with pictilisib, -0.024; with crizotinib it was -0.039; in [1] it was -0.014; with duvelisib, -0.036; with gandotinib, 0.052. The log2 fold change with tozasertib is -0.003; in the experiment with doramapimod, 0.022; with bafetinib, 0.022; in [2] it was -0.026.

Turning to ALKBH4 (UniProt Q9NXW9), the log2 fold change in the experiment with lapatinib is -0.02; with pictilisib it was 0.003; in the experiment with crizotinib it was 0.04; in experiment [1] it was -0.055; with duvelisib, 0.035; with gandotinib, -0.019. In addition, the log2 fold change was 0.047 with tozasertib, -0.018 with doramapimod, -0.108 with bafetinib and -0.028 in experiment [2].

Regarding ABHD17A isoform 2 (UniProt Q96GS6), the log2 fold change in the experiment with lapatinib was -0.034; with pictilisib, -0.044; with crizotinib, 0.017; in experiment [1], -0.074; with duvelisib it was 0.01; in the experiment with gandotinib, 0.139. The log2 fold change in the experiment with tozasertib is 0.019; in the experiment with doramapimod, 0.044; with bafetinib, 0.019; in [2], 0.065.

On to ARFGAP1 (UniProt Q8N6T3), for which the log2 fold change was 0.002 with lapatinib; 0.175 with pictilisib; 0.031 with crizotinib; -0.077 in [1]; -0.054 with duvelisib; 1.08 (active) in the experiment with gandotinib. For the same target, the log2 fold change with tozasertib is -0.011; with doramapimod it was 0.202; with bafetinib, -0.157; in experiment [2], 0.202.

On to ALDH18A1 (UniProt P54886), for which the log2 fold change is -0.052 with lapatinib; -0.063 in the experiment with pictilisib; -0.034 with crizotinib; 0.001 in experiment [1]; -0.017 with duvelisib; -0.064 with gandotinib. Besides, the log2 fold change with tozasertib is 0.002; in the experiment with doramapimod it was 0.047; with bafetinib, -0.006; in experiment [2] it was 0.018.

With ACBD6 (UniProt Q9BR61), the log2 fold change in the experiment with lapatinib was -0.002; in the experiment with pictilisib, 0.01; with crizotinib it was -0.04; in [1], -0.036; with duvelisib, 0.063; with gandotinib, -0.01. In addition, the log2 fold change with tozasertib was -0.051; with doramapimod, -0.024; in the experiment with bafetinib it was -0.047; in experiment [2], 0.006.

Consider ARL8A (UniProt Q96BM9), for which the log2 fold change is -0.11 in the experiment with lapatinib; 0.038 with pictilisib; 0.091 in the experiment with crizotinib; 0.426 (active) in experiment [1]; -0.078 with duvelisib; 0 in the experiment with gandotinib. Further, the log2 fold change was -0.063 with tozasertib, -0.005 with doramapimod, -0.016 with bafetinib and -0.088 in experiment [2].

As for ACLY (UniProt P53396), the log2 fold change is -0.011 with lapatinib; -0.009 with pictilisib; -0.005 with crizotinib; -0.025 in experiment [1]; 0.012 with duvelisib; 0.01 with gandotinib. Moreover, the log2 fold change is 0.003 with tozasertib, 0.015 in the experiment with doramapimod, 0.008 in the experiment with bafetinib and 0.013 in experiment [2].

With AP5B1 (UniProt Q2VPB7), the log2 fold change with lapatinib is 0.095; with pictilisib it was -0.046; in the experiment with crizotinib, 0.069; in experiment [1], 0.034; with duvelisib, -0.012; with gandotinib, -0.092. Besides, the log2 fold change with tozasertib was -0.028; in the experiment with doramapimod, 0.272; with bafetinib, -0.056; in [2], 0.047.

In the case of ACTG1 (UniProt I3L4N8), the log2 fold change is -0.072 in the experiment with lapatinib; -0.209 with pictilisib; -0.066 with crizotinib; -0.039 in [1]; 0.13 with duvelisib; -0.159 with gandotinib. Moreover, the log2 fold change in the experiment with tozasertib was 0.083; in the experiment with doramapimod it was -0.065; with bafetinib it was -0.183; in experiment [2] it was -0.096.

Regarding ARMC6 (UniProt Q6NXE6), the log2 fold change is 0 in the experiment with lapatinib; -0.015 in the experiment with pictilisib; -0.022 in the experiment with crizotinib; 0.012 in [1]; -0.027 with duvelisib; -0.067 in the experiment with gandotinib. Besides, the log2 fold change with tozasertib was 0.024; with doramapimod, 0; in the experiment with bafetinib it was -0.016; in [2], -0.009.

On to ABHD11 (UniProt Q8NFV4), for which the log2 fold change in the experiment with lapatinib was 0.024; with pictilisib, 0.033; with crizotinib, -0.019; in experiment [1], -0.121; with duvelisib it was 0.028; with gandotinib, 0.853 (active). Further, the log2 fold change with tozasertib was 0.081; in the experiment with doramapimod, -0.034; in the experiment with bafetinib it was 0.009; in experiment [2], 0.05.

Regarding AKT2 (UniProt P31751), the log2 fold change in the experiment with lapatinib is -0.022; with pictilisib, 0.005; with crizotinib it was 0.015; in experiment [1], -0.007; with duvelisib it was -0.005; with gandotinib, -0.022. The log2 fold change with tozasertib is 0.033; in the experiment with doramapimod, -0.015; with bafetinib, 0.051; in [2], -0.036.

With AGL (UniProt P35573), the log2 fold change was -0.004 in the experiment with lapatinib; 0 with pictilisib; -0.019 with crizotinib; 0.115 in experiment [1]; -0.013 with duvelisib; -0.094 in the experiment with gandotinib. For the same target, the log2 fold change with tozasertib was 0.014; with doramapimod, 0.029; in the experiment with bafetinib it was -0.037; in [2], -0.059.

The values above are taken from the supplement of paper PMC10849652.
